Laboratory results: PubChem BioAssay AID488969 (Vanderbilt High Throughput Screening Facility, 2010)
Over roughly 110,000 compounds, “z-score” has its median near -0.1; the highest 2% begin near 2. The sample as a whole holds a higher share of the highest values than the screen did. Activity calls are given as the source filed them.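 How the source made its calls: active means z-score in the third read window above 3 or below -3; inactive means the rest.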

target: Metabotropic glutamate receptor 8 (Rattus norvegicus) (UniProt P70579); test: rat mGluR8 modulators via GIRK flux, primary screen, cell-based, thallium flux, HTS (AID 488969); details: HEK293 rat mGluR8, GIRK (G protein-gated inwardly rectifying potassium channel) thallium flux, FluoZin2; at 10 µM; stronger effect = higher value; submaximal glutamate (EC20) added with thallium
Sequence (P70579 whole entry, looked up): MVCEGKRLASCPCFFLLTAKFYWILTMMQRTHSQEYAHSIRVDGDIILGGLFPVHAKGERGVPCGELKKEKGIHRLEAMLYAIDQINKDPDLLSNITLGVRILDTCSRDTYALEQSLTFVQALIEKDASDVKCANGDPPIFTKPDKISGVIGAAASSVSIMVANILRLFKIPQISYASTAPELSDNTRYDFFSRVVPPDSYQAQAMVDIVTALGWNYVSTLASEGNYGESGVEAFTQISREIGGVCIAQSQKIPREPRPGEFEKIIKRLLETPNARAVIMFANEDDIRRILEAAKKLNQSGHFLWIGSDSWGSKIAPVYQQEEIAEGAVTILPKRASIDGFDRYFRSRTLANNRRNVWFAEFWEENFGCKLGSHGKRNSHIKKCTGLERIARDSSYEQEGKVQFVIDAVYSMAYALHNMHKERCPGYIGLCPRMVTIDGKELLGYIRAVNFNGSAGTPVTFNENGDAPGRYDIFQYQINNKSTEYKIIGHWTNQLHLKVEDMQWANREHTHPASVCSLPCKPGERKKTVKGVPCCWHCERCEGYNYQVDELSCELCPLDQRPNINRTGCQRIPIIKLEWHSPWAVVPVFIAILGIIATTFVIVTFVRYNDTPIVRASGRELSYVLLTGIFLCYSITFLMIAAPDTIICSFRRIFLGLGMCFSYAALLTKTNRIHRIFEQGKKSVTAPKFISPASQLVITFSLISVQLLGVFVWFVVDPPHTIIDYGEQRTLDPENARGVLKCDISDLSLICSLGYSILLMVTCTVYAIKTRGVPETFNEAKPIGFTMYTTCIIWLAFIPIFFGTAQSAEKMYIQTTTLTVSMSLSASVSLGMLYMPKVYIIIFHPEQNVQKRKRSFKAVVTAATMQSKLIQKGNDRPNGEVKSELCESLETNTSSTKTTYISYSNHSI

Structure (SMILES)	z-score
Cc1ccc(NC(=O)Cc2ccccc2Cl)cc1S(=O)(=O)N(C)C	12.9 (active)
Cn1c(=O)cc(SCC(=O)NCC2CCCO2)c2ccc(Cl)cc21 (centres undefined)	0.0952
CC(C)CCNC(=O)C(c1cccnc1)N(CCc1ccccc1)C(=O)Cn1nnc2ccccc21 (centres undefined)	0.555
O=C(NC(=S)N1CCCc2ccccc21)c1ccc(Cl)cc1	15.6 (active)
Cc1cccc(-n2ncc3c(NCCc4ccc(S(N)(=O)=O)cc4)ncnc32)c1	8.89 (active)
C/C(=N/Nc1ccc(F)cc1)c1ccc(Cl)s1	0.13
COc1ccc(C(=O)NC(=S)NC(C)(C)C)cc1Br	0.436
O=S(=O)(c1ccc(Cl)c(F)c1)N1CCC(c2nc(-c3ccncc3)no2)CC1	8.06 (active)
Cc1noc(C)c1C(=O)NCCc1ccc(Cl)cc1	-0.377
CC(=O)Nc1ccc(SCC(=O)c2cc(C)n(C)c2C)cc1	-0.0734
COc1ccccc1C(=O)NC(=S)NNC(=O)c1sc2ccccc2c1Cl	3.35 (active)
Cc1ccc(C)c2[nH]c(=O)c(C(c3nnnn3Cc3ccccc3)N3CCc4ccccc4C3)cc12 (centres undefined)	-0.148
Cc1cc(C(=O)NCc2cc(C)n(C)n2)sc1-c1ccccc1	-0.62
CC(C)CC(=O)CN1C(=O)C2(OCCO2)c2ccccc21	6.5 (active)
COc1cnc(-c2ccccc2)nc1Oc1cccc(C)c1C	-0.012
COc1ccc(Nc2ccc(S(=O)(=O)N3CCCCC3)cc2[N+](=O)[O-])cc1Cl	0.547
Cc1nn(-c2ccccc2)c(C)c1/C=N/NC(=O)CSc1nnc(-c2ccccc2)n1-c1ccc(Cl)cc1	0.0544
Cc1ccccc1CSCC(=O)c1c(N)n(C)c(=O)n(C)c1=O	-0.253
CC1CCc2c(sc(NC(=O)CN3CCN(C(=O)c4ccco4)CC3)c2C#N)C1 (centres undefined)	0.101
CCOc1ccc(CC(=O)Nc2c(C(N)=O)oc3ccc(Br)cc23)cc1OCC	-0.0702
O=C(NC1(C(F)(F)F)NC(=O)N(Cc2cccnc2)C1=O)c1ccc(F)cc1 (centres undefined)	0.269
COC(=O)Oc1cncc(C(=O)O)c1	-0.0704
O=C(Nc1ccccc1)Nc1ccc(C(=O)N2CCOCC2)cc1	-0.0267

Structure (SMILES)	z-score
CN(C)c1nc(Oc2ccc(N)cc2)nc(N(C)C)n1	0.322
O=C(Nc1nnc(-c2ccco2)o1)c1ccc2ccccc2c1	2.95
Nn1c(SCC(=O)Nc2ccc3c(c2)OCO3)nnc1-c1ccc(Cl)cc1	-0.179
Nc1nc2n(n1)C(c1cccs1)CC(c1ccccc1)N2 (centres undefined)	-0.0568
Cc1cccc2sc(NC(=O)CSCc3ccccc3)nc12	0.801
CCOc1ccc(C(=O)OCCN(CC)CC)cc1	0.374
O=C(NC1(C(F)(F)F)NC(=O)N(Cc2cccnc2)C1=O)c1ccncc1 (centres undefined)	2.13
CC(C)NC(=O)c1ccc2c(=O)n(Cc3ccco3)c(=S)[nH]c2c1	0.167
CSc1ncc(Cl)c(C(=O)NCc2ccc3c(c2)OCO3)n1	0.575
CC(C)c1ccc(Oc2cccc(C(=O)/C(C#N)=C/N(C)C)c2)cc1	-0.286
Cc1cccc(N=C2NC(=O)/C(=C/C=C/c3ccco3)S2)c1C	3 (active)
CC1(C)CC(c2nc(-c3ccc(Br)cc3)cs2)CCS1 (centres undefined)	2.26
Clc1ccc2c(c1)C(C1=NCCN1)c1ccccc1CS2 (centres undefined)	0.865
O=C(O)c1ccc(NC(=S)NC(NC(=O)c2ccco2)C(Cl)(Cl)Cl)cc1 (centres undefined)	-0.0488
CCCNC(=O)CS(=O)(=O)Cc1nc(-c2cccc(OC)c2)oc1C	0.16
CC(=O)Nc1ccc(C(=O)N2CCCC2)cc1	-0.0468
Cc1nc2oc3c(NCc4ccccc4)ncnc3c2c2c1COC(C)(C)C2	-0.383
Brc1ccc(NCc2cccc3ccccc23)nc1	-0.475
CC1Nc2nc(N(C)C)[nH]c(=O)c2NC1C (centres undefined)	0.838
CN(C)/C=C/C(=O)/C=C/c1cn(-c2ncc(C(F)(F)F)cc2Cl)c2ccccc12	5.57 (active)
COc1ccc(Cl)cc1NC(=S)NCCc1c[nH]c2ccccc12	0.142
Cn1c(=O)c2c(nc(SCc3ccccc3)n2Cc2ccc(Cl)cc2)n(C)c1=O	-0.333
O=C(CNC(=S)NC(=O)c1ccco1)c1ccccc1	6.42 (active)

Structure (SMILES)	z-score
Cc1ccc(/C=C/C(=O)c2ccccc(=O)c2O)cc1C	5.65 (active)
CCOc1ccc(NC(=O)Cn2nnc(-c3ccccc3NC(=O)c3cccs3)n2)cc1	-0.124
Cc1oc(-c2ccccc2)nc1CC(=O)O	-0.979
C=C(C)CNC(=S)N/N=C1\CCCCc2ccccc21	3.15 (active)
CC(C)(C)NC(=O)Cn1nnc(-c2ccc(Cl)cc2)n1	-0.11
CC(C)Cn1c(-c2ccc(Br)o2)n[nH]c1=S	1.12
O=C(Nc1ccc(Br)cc1)c1ccc(N2C(=O)C3CC=CCC3C2=O)cc1 (centres undefined)	0.106
S=C(N/N=C/c1ccc(Cl)cc1)N1CCOCC1	11.9 (active)
O=C(COc1ccccc1)NC(=S)Nc1cccc(NC(=O)c2ccccc2Cl)c1	-0.164
COc1cc(OC)cc(-c2nnc(SCC(=O)N3CCCC3)o2)c1	-0.103
Cc1ccc(C(=O)N/C(=C/c2ccco2)C(=O)Nc2cccc(C)c2)cc1	-0.287
CN(C)S(=O)(=O)c1cccc(NC(=O)COC(=O)CCC(=O)c2ccc(F)cc2)c1	-0.326
O=C(Nc1ccc(F)cc1)NC1CCCCC1	0.532
O=C(O)c1cc(NS(=O)(=O)c2ccc(N3CCCCC3)c([N+](=O)[O-])c2)cc(C(=O)O)c1	-0.105
CC(NC(=O)Cc1ccc(-c2ccccc2)cc1)c1ccccc1 (centres undefined)	-0.225
O=C(c1ccccc1Cl)N1CCc2ccccc2C1	-1.42
CCN(CC)CCNC(=O)c1ccc(Cl)c(S(=O)(=O)Nc2ccccc2OC)c1	0.323
CCCCn1c(Nc2ccccc2)nc2ccccc21	0.15
CN1CCN(/C(=N\S(=O)(=O)c2ccc(F)cc2)c2ccccc2)CC1	-0.0184
CC(=O)C(/C=N/c1cc(-c2ccc(C)cc2)nn1-c1ccccc1)=C(\C)O	-0.251
CCc1nc(C)cn1S(=O)(=O)c1cc(C)c(OC)cc1C	0.289
CCC(Sc1nc2ccc(C)cc2[nH]1)C(=O)O (centres undefined)	0.179
CC1CCCC(NC(=O)Cn2cc3c(n2)CCCCC3)C1C (centres undefined)	0.237

Structure (SMILES)	z-score
COc1ccc(OC)c(N2Cc3cc(C)c(C)cc3C2)c1	0.286
Cc1cc(NC(=O)c2c(F)cccc2Cl)n(-c2nc3ccccc3[nH]2)n1	3.06 (active)
CCN(CC)CCCNC(=O)c1cc2c(=O)n(C)c3ccccc3c2n1C	1.21
O=C(CN1C(=O)c2ccccc2C1=O)Nc1sc2c(c1C(=O)NCC1CCCO1)CCC2 (centres undefined)	4.33 (active)
Clc1ccc(CSc2nnc(-c3ccccn3)n2Cc2ccco2)c(Cl)c1	0.104
O=C(NC(=S)Nc1ccccc1N1CCOCC1)c1ccco1	9.71 (active)
Cc1ccc(/C=C2/NC(=O)N(c3ccccc3)C2=O)o1	0.187
Cc1c(CCOC(=O)C2C3CC4CC(C3)CC2C4)sc[n+]1CC(=O)c1ccc(Br)cc1 (centres undefined)	2.48
O=C(CCn1c(=O)oc2ccccc21)N(Cc1ccccc1)c1ccccn1	0.207
CCc1ccc2c(c1)C1(NN=C(c3ccc(C)cc3)S1)C(=O)N2 (centres undefined)	3.15 (active)
CC(C)(C)NC(=O)C1CCCN(S(=O)(=O)c2cccc3cccnc23)C1 (centres undefined)	-0.133
Cc1ccccc1-n1c(C)nnc1SCc1cc(=O)oc2ccc3ccccc3c12	0.0722
C=CCNc1cnn(CC(C)=O)c(=O)c1Br	-0.0909
Cc1cccc(NC(=O)Nc2ccc(C)c(C)c2)n1	-0.316
CCN(CC)C(=O)c1cc2cc(Br)ccc2oc1=O	0.312
O=C(Cc1csc(Nc2nc(=S)[nH]c3ccccc23)n1)NCc1cccc(Cl)c1	6.85 (active)
COC(=O)c1c(NC(=O)CN(c2ccccc2)S(C)(=O)=O)sc2c1CCCC2	0.77
CC(C)CNS(=O)(=O)c1ccc(S(=O)(=O)NC2CCOC(C)(C)C2)cc1 (centres undefined)	-0.235
COc1ccc(-c2noc(-c3cc(C)cc(C)c3)n2)cc1OC	0.138
O=C(COC(=O)CCC1CCCC1)Nc1ccc(Cl)cc1F	-0.306
Nc1nnc(-c2ccccc2)s1	-0.337
COc1ccccc1-n1c(SCC(=O)N2CCc3ccccc32)nc2c(c1=O)SCC2	-0.558
Cc1ccc(-c2cc(C(=O)N/N=C/C=C/c3ccco3)c3ccccc3n2)cc1C	2.64

Structure (SMILES)	z-score
CCOc1ccc(C(=O)NC(Cc2ccccc2)C(=O)OC)cc1 (centres undefined)	-0.262
CCOc1ccc(OCCNC2CCCC2)cc1	0.0455
Cc1cc([N+](=O)[O-])cc(C)c1OCC(=O)N/N=C/c1ccc(OC(=O)c2ccccc2)cc1	-0.0495
COc1cc2c(C(=O)N3CCN(C)CC3)c(C)n(-c3ccccc3)c2cc1Br	-0.333
Cc1cc(C)n(-c2nc3ccccc3c(=O)n2OCC(N)=O)n1	-0.254
CC(=O)NC12CC3CC(CC(CC(=O)O)(C3)C1)C2	0.634
COCC(C)n1c(C)cc(C(=O)CSc2ccc(NC(C)=O)cc2)c1C (centres undefined)	0.445
CC1Cc2ccccc2N1C(=O)Cc1cccs1 (centres undefined)	-0.395
O=C(Nc1ccc(C(F)(F)F)cc1)c1cc(-c2cccnc2)nc2ccc(Br)cc12	-0.0141
COc1ccc(OC)c(CNC(=O)CCN2C(=O)COc3ccccc32)c1	0.307
O=C(Nc1ccccc1N1CCOCC1)c1cccs1	0.511
O=C(NNC(=S)Nc1ccc(F)cc1)c1ccccc1OC(F)F	-0.00644
CSc1ccccc1NC(=O)CN(c1ccccc1Br)S(C)(=O)=O	2.04
FC(F)(F)c1cnc2c(c1)Nc1ccccc1S2	0.635
CCNC(=S)NNC(=O)c1csc(C(C)C)c1	-0.354
CCCCn1c(-c2cccnc2)n[nH]c1=S	-0.106
CCCCOC(=O)c1ccc(NC(=O)c2nn(C)cc2Br)cc1	-0.112
COc1ccc(C2c3c(ncn(Cc4ccco4)c3=N)Oc3ccc4ccccc4c32)cc1 (centres undefined)	-0.169
COc1ccc(CNC(=O)c2cnc3n(c2=O)CCS3)cc1	-0.183
CC1CCCC(C)N1c1nnc(NC(=O)c2cc(-c3ccc(Br)cc3)on2)s1 (centres undefined)	2.04
CCCCCCN1N=C(C)C(C(=O)c2ccc(Cl)cc2)C1=O (centres undefined)	0.521
CN(C)CC/C=C1/c2ccccc2Sc2c(O)cc(Cl)cc21	1.62
